{"source": "paper PMC8384837", "about": "“Expanding the binding specificity for RNA recognition by a PUF domain”", "assay_in_all_cases": "yeast three-hybrid, YBZ-1, SC-Leu-His + 0.5 mM 3-AT, 4 days", "conditions_in_all_cases": "tags: N-Gal4 AD-HA kept; label: inside an RPR1-promoter hybrid RNA with tandem MS2 sites; ssRNA", "key": {"PUM1 PUF domain R5-GRC": {"biological_target": "PUM1 PUF domain R5-GRC (Homo sapiens, UniProt Q14671 828-1176, C1007G;Q1011C)", "how_it_was_run": "(§1)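 A centromeric plasmid in strain YBZ-1 co-expressed Pumilio-1 PUF domain libraries, randomized at the three base-contacting residues of each repeat, with matching RNA elements; the strain carries a LexA–MS2 coat fusion and a HIS3 reporter. After four days on SC-Leu (input) or SC-Leu-His + 0.5 mM 3-AT (selection), the repeat regions were PCR-amplified and Illumina-sequenced. The interaction score is the log change in variant frequency from input to selection, using log2 and a pseudocount of 1 where absent.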"}, "PUM1 PUF domain R5-NTR": {"biological_target": "PUM1 PUF domain R5-NTR (Homo sapiens, UniProt Q14671 828-1176, C1007N;R1008T;Q1011R)", "how_it_was_run": "as §1"}, "PUM1 PUF domain R5-RQM": {"biological_target": "PUM1 PUF domain R5-RQM (Homo sapiens, UniProt Q14671 828-1176, C1007R;R1008Q;Q1011M)", "how_it_was_run": "as §1"}, "PUM1 PUF domain R3-GPQ": {"biological_target": "PUM1 PUF domain R3-GPQ (Homo sapiens, UniProt Q14671 828-1176, C935G;R936P)", "how_it_was_run": "as §1"}, "PUM1 PUF domain R3-EFS": {"biological_target": "PUM1 PUF domain R3-EFS (Homo sapiens, UniProt Q14671 828-1176, C935E;R936F;Q939S)", "how_it_was_run": "as §1"}, "PUM1 PUF domain R2-RTS": {"biological_target": "PUM1 PUF domain R2-RTS (Homo sapiens, UniProt Q14671 828-1176, N899R;Y900T;Q903S)", "how_it_was_run": "as §1"}, "PUM1 PUF domain R8-WYR": {"biological_target": "PUM1 PUF domain R8-WYR (Homo sapiens, UniProt Q14671 828-1176, N1122W;Q1126R)", "how_it_was_run": "as §1"}, "PUM1 PUF domain R6-CYE": {"biological_target": "T1, PUM1 PUF domain R6-CYE (Homo sapiens, UniProt Q14671 828-1176, N1043C;Q1047E)", "T1 sequence": "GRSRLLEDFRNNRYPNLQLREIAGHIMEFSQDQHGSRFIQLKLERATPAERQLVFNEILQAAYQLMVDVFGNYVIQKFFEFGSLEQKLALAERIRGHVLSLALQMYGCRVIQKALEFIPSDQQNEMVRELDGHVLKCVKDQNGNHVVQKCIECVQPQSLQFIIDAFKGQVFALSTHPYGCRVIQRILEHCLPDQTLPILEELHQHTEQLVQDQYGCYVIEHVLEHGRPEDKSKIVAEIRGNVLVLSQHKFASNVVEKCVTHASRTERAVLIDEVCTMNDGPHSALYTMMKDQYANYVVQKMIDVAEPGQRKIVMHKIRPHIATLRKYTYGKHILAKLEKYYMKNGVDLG", "how_it_was_run": "as §1"}, "PUM1 PUF domain R1-SPK": {"biological_target": "PUM1 PUF domain R1-SPK (Homo sapiens, UniProt Q14671 828-1176, R864P;Q867K)", "how_it_was_run": "as §1"}, "PUM1 PUF domain R5-IFM": {"biological_target": "PUM1 PUF domain R5-IFM (Homo sapiens, UniProt Q14671 828-1176, C1007I;R1008F;Q1011M)", "how_it_was_run": "as §1"}}}
{"sequence": "GGCUAGAACUAGUGGAUCCCCCGGCGCCCGGCGGCUCGAGCCCGGGUAAGUGUCAAUAGUCUGCAUGCCGCCGGGCGCCAUGCCUGCAGGUCGACUCUAGAAAACAUG", "values": [{"measurement": "binding signal", "setting": "PUM1 PUF domain R5-GRC", "value": "0.62 log2 enrichment (interaction score)"}, {"measurement": "binding signal", "setting": "PUM1 PUF domain R5-NTR", "value": "5.46 log2 enrichment (interaction score)"}, {"measurement": "binding signal", "setting": "PUM1 PUF domain R5-RQM", "value": "4.46 log2 enrichment (interaction score)"}]}
{"sequence": "GGCUAGAACUAGUGGAUCCCCCGGCGCCCGGCGGCUCGAGCCCGGGUAAGUGUGAAUAGUCUGCAUGCCGCCGGGCGCCAUGCCUGCAGGUCGACUCUAGAAAACAUG", "values": [{"measurement": "binding signal", "setting": "PUM1 PUF domain R5-GRC", "value": "1.57 log2 enrichment (interaction score)"}]}
{"sequence": "GGCUAGAACUAGUGGAUCCCCCGGCGCCCGGCGGCUCGAGCCCGGGUAAGUGUAAGUAGUCUGCAUGCCGCCGGGCGCCAUGCCUGCAGGUCGACUCUAGAAAACAUG", "values": [{"measurement": "binding signal", "setting": "PUM1 PUF domain R3-GPQ", "value": "3.73 log2 enrichment (interaction score)"}, {"measurement": "binding signal", "setting": "PUM1 PUF domain R3-EFS", "value": "3.82 log2 enrichment (interaction score)"}]}
{"sequence": "GGCUAGAACUAGUGGAUCCCCCGGCGCCCGGCGGCUCGAGCCCGGGUAAGUGUAAAGAGUCUGCAUGCCGCCGGGCGCCAUGCCUGCAGGUCGACUCUAGAAAACAUG", "values": [{"measurement": "binding signal", "setting": "PUM1 PUF domain R2-RTS", "value": "3.27 log2 enrichment (interaction score)"}]}
{"sequence": "GGCUAGAACUAGUGGAUCCCCCGGCGCCCGGCGGCUCGAGCCCGGGUAAGUGUUAAUAGUCUGCAUGCCGCCGGGCGCCAUGCCUGCAGGUCGACUCUAGAAAACAUG", "values": [{"measurement": "binding signal", "setting": "PUM1 PUF domain R5-GRC", "value": "4.6 log2 enrichment (interaction score)"}]}
{"sequence": "GGCUAGAACUAGUGGAUCCCCCGGCGCCCGGCGGCUCGAGCCCGGGUAAGUGUAAUUAGUCUGCAUGCCGCCGGGCGCCAUGCCUGCAGGUCGACUCUAGAAAACAUG", "values": [{"measurement": "binding signal", "setting": "PUM1 PUF domain R3-GPQ", "value": "1.42 log2 enrichment (interaction score)"}, {"measurement": "binding signal", "setting": "PUM1 PUF domain R3-EFS", "value": "4.44 log2 enrichment (interaction score)"}]}
{"sequence": "GGCUAGAACUAGUGGAUCCCCCGGCGCCCGGCGGCUCGAGCCCGGGUAAGCGUAAAUAGUCUGCAUGCCGCCGGGCGCCAUGCCUGCAGGUCGACUCUAGAAAACAUG", "values": [{"measurement": "binding signal", "setting": "PUM1 PUF domain R8-WYR", "value": "4.97 log2 enrichment (interaction score)"}]}
{"sequence": "GGCUAGAACUAGUGGAUCCCCCGGCGCCCGGCGGCUCGAGCCCGGGUAAGUGGAAAUAGUCUGCAUGCCGCCGGGCGCCAUGCCUGCAGGUCGACUCUAGAAAACAUG", "values": [{"measurement": "binding signal", "setting": "PUM1 PUF domain R6-CYE", "value": "2.53 log2 enrichment (interaction score)"}]}
{"sequence": "GGCUAGAACUAGUGGAUCCCCCGGCGCCCGGCGGCUCGAGCCCGGGUAAGUGUAAAUCGUCUGCAUGCCGCCGGGCGCCAUGCCUGCAGGUCGACUCUAGAAAACAUG", "values": [{"measurement": "binding signal", "setting": "PUM1 PUF domain R1-SPK", "value": "2.31 log2 enrichment (interaction score)"}]}
{"sequence": "GGCUAGAACUAGUGGAUCCCCCGGCGCCCGGCGGCUCGAGCCCGGGUAAGUGUAAAUAGUCUGCAUGCCGCCGGGCGCCAUGCCUGCAGGUCGACUCUAGAAAACAUG", "values": [{"measurement": "binding signal", "setting": "PUM1 PUF domain R5-GRC", "value": "4.07 log2 enrichment (interaction score)"}, {"measurement": "binding signal", "setting": "PUM1 PUF domain R5-IFM", "value": "2.52 log2 enrichment (interaction score)"}, {"measurement": "binding signal", "setting": "PUM1 PUF domain R8-WYR", "value": "4.75 log2 enrichment (interaction score)"}, {"measurement": "binding signal", "setting": "PUM1 PUF domain R3-GPQ", "value": "4.19 log2 enrichment (interaction score)"}, {"measurement": "binding signal", "setting": "PUM1 PUF domain R5-RQM", "value": "2.06 log2 enrichment (interaction score)"}, {"measurement": "binding signal", "setting": "PUM1 PUF domain R3-EFS", "value": "2.99 log2 enrichment (interaction score)"}]}
